The values below come from PubChem BioAssay (NCI).

The nature of test [1]: NCI Yeast Anticancer Drug Screen. Data for the rad50 strain (AID 155).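 Also: 0% = growth of vehicle-only cultures of the same strain.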 To be noted: S. cerevisiae rad50 strain growth inhibition; at 50.0 µM; stronger effect = higher value. A digest of the protocol: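 A DNA repair-deficient yeast mutant serves as the test organism; compound-induced growth inhibition is calculated against vehicle-treated cells.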
Test [2] in a line: NCI Yeast Anticancer Drug Screen. Data for the mec2-1 strain (AID 157). The note with it: S. cerevisiae mec2-1 strain, at 50.0 µM, stronger effect = higher value. The method, boiled down: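 Yeast mec2-1 mutant treated with compound. Readout: growth inhibition vs vehicle controls.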
Test [3] can be described thus: NCI Yeast Anticancer Drug Screen. Data for the sgs1 mgt1 strain (AID 161).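 Also: 0% = growth of cultures given vehicle only.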 The note with it: S. cerevisiae sgs1 mgt1 strain, at 50.0 µM, stronger effect = higher value. The method, boiled down: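 Inhibition of yeast growth, normalised to vehicle-treated controls, is reported for a strain bearing genetic alterations in DNA damage repair.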
The nature of test [4]: NCI Yeast Anticancer Drug Screen. Data for the cln2 rad14 strain (AID 165).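 Also: 0% = growth equal to vehicle treated cultures.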 To be noted: S. cerevisiae cln2 rad14 strain, at 50.0 µM, stronger effect = higher value. The method, boiled down: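 cln2 rad14 yeast strain; compound exposure; growth inhibition read vs vehicle controls.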
A short description of test [5]: NCI Yeast Anticancer Drug Screen. Data for the bub3 strain (AID 167). To be noted: S. cerevisiae bub3 mutant strain, at 50.0 µM, stronger effect = higher value. A digest of the protocol: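 Inhibition values come from growth of compound-treated mutant yeast normalised to vehicle-treated controls.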
The nature of test [6]: NCI Yeast Anticancer Drug Screen. Data for the mlh1 rad18 strain (AID 175). The note with it: S. cerevisiae mlh1 rad18 strain growth inhibition; at 50.0 µM; stronger effect = higher value. The method, boiled down:
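Yeast w/ defined DNA-repair lesions; compound exposure; growth vs vehicle controls → % inhibition.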

Each structure is given as a SMILES string. This is part of a sample that, as a whole, favours compounds with a hit. Of some 79,000 tested, about 15% had one in any assay. A number with no mark means an inactive call. Activity calls are given as the source filed them. Rule as the data show it: active = growth inhibition above about 70%; inactive = the rest.

Regarding `C(=N/NC(=N/N=C/c1ccccc1)N/N=C/c1ccccc1)/c1ccccc1`, the growth inhibition was 28.8% in test [1]; 23.1% in test [2]; 46.6% in test [3]; 28.3% in test [4]; 5.65% in test [5]; 24.1% in test [6].

As for `COC(=O)C1C2OC(C(Br)C2Br)C1C(=O)OC` (configuration not stated), the growth inhibition in test [1] is -12.1%; in test [2], -9.5%; in test [3], -1.15%; in test [4] it was -1.95%; in test [5] it was -1.65%; in test [6], -10.2%.

Turning to `CCOC(=O)c1cc2c(nc1C)-c1cc(Cl)ccc1OC2OCc1ccccc1` (configuration not stated), the growth inhibition is -1.65% in test [1]; -3% in test [2]; -21.6% in test [3]; -3.55% in test [4]; -12.2% in test [5]; 4.3% in test [6].

In the case of `OC(CNCCc1ccccc1)COc1cccc2ccccc12` (configuration not stated), the growth inhibition in test [1] was 86.2% (active); in test [2], 92% (active); in test [3], 96.9% (active); in test [4], 98.5% (active); in test [5] it was 88% (active); in test [6] it was 97.2% (active).

Consider `NC(=O)c1nnc2cc(F)ccc2c1N`, for which the growth inhibition was 4.8% in test [1]; -3.45% in test [2]; 1.35% in test [3]; 0.4% in test [4]; 1.6% in test [5]; -1.6% in test [6].

For the compound `N#C/C(=C\c1ccccc1[N+](=O)[O-])C(=O)O`, the growth inhibition in test [1] was 36.5%; in test [2], 0.45%; in test [3], 23.2%; in test [4], 16.9%; in test [5], -19%; in test [6], 3.7%.

On to `C/C(=N\N=C(N)N)C(CN(CC(C)C)CC(C)C)C(=O)Nc1ccc(C)cc1C` (configuration not stated), for which the growth inhibition in test [1] was 7.6%; in test [2], 6.55%; in test [3] it was 10.3%; in test [4], 38.3%; in test [5] it was -3.85%; in test [6], 13.8%.

Regarding `C/C=C/C=C/c1nc(C#N)c(N)o1`, the growth inhibition in test [1] is -7.6%; in test [2] it was -2.2%; in test [3] it was 1.55%; in test [4], 12.7%; in test [5], 15.3%; in test [6], -3.55%.

As to `CN(C)C1(C(=O)O)c2ccccc2-c2ccccc21`, the growth inhibition in test [1] was 9.85%; in test [2] it was 10.6%; in test [3], 21.8%; in test [4], -3.45%; in test [5], 16.3%; in test [6] it was -3.3%.

For `CC(C(=O)O)/C(=C\c1ccc2c(c1)OCO2)C(=O)O` (configuration not stated), the growth inhibition is 8.15% in test [1]; 11.3% in test [2]; -12.9% in test [3]; -7.7% in test [4]; 12.9% in test [5]; 16.8% in test [6].

Regarding `S=C(NCc1ccncc1)Nc1ccccc1Cl`, the growth inhibition in test [1] is 2.75%; in test [2], -0.5%; in test [3], -4.7%; in test [4] it was 12.7%; in test [5], 6.1%; in test [6] it was 9.55%.

As to `Cc1cccc(N2CC3CC4C=CC3(C2)O4)c1` (configuration not stated), the growth inhibition was 13.7% in test [1]; 7.65% in test [2]; 4.45% in test [3]; -15.2% in test [4]; 22.1% in test [5]; 13.1% in test [6].

For the compound `Cc1ccc(S(=O)(=O)CC(=O)CC(=O)C(=O)Nc2ccc(Cl)cc2C)cc1`, the growth inhibition was 11.2% in test [1]; -0.3% in test [2]; -7.95% in test [3]; -22.4% in test [4]; -0.75% in test [5]; 27.3% in test [6].

On to `C[N+](C)([O-])CCCNc1ccnc2cccc([N+](=O)[O-])c12`, for which the growth inhibition in test [1] was 24.1%; in test [2], 6.6%; in test [3], 28.9%; in test [4], 8.4%; in test [5] it was 9.95%; in test [6], -21.4%.

`Cc1ccccc1OCC(O)CO` (configuration not stated): the growth inhibition in test [1] is 4.2%; in test [2], -5.9%; in test [3] it was -8.7%; in test [4], 22.2%; in test [5], -23.4%; in test [6], -13.6%.

On to `O=C(NCCc1ccccc1)c1ccc2ccccc2n1`, for which the growth inhibition is 65.3% in test [1]; 53.3% in test [2]; 63.7% in test [3]; 52.1% in test [4]; 87.5% (active) in test [5]; 84.5% (active) in test [6].

As for `CC1=NCC(C)S1` (configuration not stated), the growth inhibition in test [1] is -3.3%; in test [2], -9.95%; in test [3], 7%; in test [4], -6.05%; in test [5] it was -9.3%; in test [6], -5.75%.

Take `CN1CCc2c1nc(-c1ccc([N+](=O)[O-])cc1)c1c2N(C)CC1`: the growth inhibition in test [1] is 13.2%; in test [2], 0.7%; in test [3] it was 2.8%; in test [4], 6.85%; in test [5], 10.8%; in test [6], 9.95%.

For `CC(C)CN(CC(C)C)C(=O)C1CCCC[C@@H]1C(=O)O` (some centres not stated), the growth inhibition is 16.9% in test [1]; 15.2% in test [2]; 5.8% in test [3]; 18.7% in test [4]; 16.4% in test [5]; 22.4% in test [6].

As for `Cc1ccc(/C=C/C(=O)/C=C/c2ccc(C)cc2)cc1`, the growth inhibition is 9.05% in test [1]; 9.25% in test [2]; 15.6% in test [3]; -2.6% in test [4]; 23.6% in test [5]; 18.7% in test [6].

In the case of `Cc1ccc(S(=O)(=O)/C(C#N)=C\N2CCNC2=S)cc1`, the growth inhibition is -11.7% in test [1]; -24.3% in test [2]; -6.4% in test [3]; 13.5% in test [4]; 4.4% in test [5]; -2.25% in test [6].

As to `CC(=O)Nc1ccc(/C=C2/C(=O)ON=C2C)cc1`, the growth inhibition in test [1] was 6.75%; in test [2], 6.6%; in test [3] it was 6%; in test [4] it was 11.8%; in test [5], 3.95%; in test [6] it was 13.4%.

Consider `CCCCCCCCCCCCCCCc1cc(O)ccc1N=O`, for which the growth inhibition in test [1] is -3.8%; in test [2] it was -16.5%; in test [3] it was -8.3%; in test [4], -3.45%; in test [5] it was -1.05%; in test [6], -11.7%.

For `CC1CC[C@]2(C(=O)O)CCC3(COC(=O)/C=C\c4ccc(O)cc4)C(=CCC4[C@@]5(C)CC[C@H](O)C(C)(C)C5CC[C@]43C)[C@@H]2[C@H]1C` (some centres not stated), the growth inhibition was -1.9% in test [1]; 1.35% in test [2]; -1.65% in test [3]; 5.55% in test [4]; -3.1% in test [5]; -17.8% in test [6].

Consider `c1ccc(C2=C(c3ccccc3)CSSC2)cc1`, for which the growth inhibition in test [1] is 46.4%; in test [2], 34.6%; in test [3], 79.8% (active); in test [4], 46.6%; in test [5], 41.7%; in test [6], 93.5% (active).

As to `CCCCCCCCCCCCCC(=O)OCCCC`, the growth inhibition in test [1] is -25.6%; in test [2], -54.4%; in test [3], -59.1%; in test [4] it was -143%; in test [5], -52%; in test [6], -7.35%.

Consider `N#Cc1ccccc1/C=N/O`, for which the growth inhibition in test [1] was 0.15%; in test [2], -6.55%; in test [3] it was -8.75%; in test [4], 0.95%; in test [5], -18.4%; in test [6], -14.1%.

As for `Cc1nc(=S)c2[nH]c(=S)[nH]c2[nH]1`, the growth inhibition in test [1] is -2.7%; in test [2], -16.1%; in test [3], -3.8%; in test [4], -18.8%; in test [5], -1.9%; in test [6] it was -8.2%.

Regarding `O=C1/C(=C/c2ccc(Cl)cc2)Oc2ccccc21`, the growth inhibition in test [1] was -31.4%; in test [2], -7.05%; in test [3], -18.9%; in test [4], 1.4%; in test [5] it was -8.1%; in test [6], -19.6%.

For `CC1(C)C(O)C(C)(C)C1O` (configuration not stated), the growth inhibition was 17.1% in test [1]; -17.6% in test [2]; 7.8% in test [3]; 6.95% in test [4]; 11.2% in test [5]; 10.2% in test [6].

Turning to `Cc1ccc(NC(=O)OCCN(C)C)cc1Cl`, the growth inhibition is -6.75% in test [1]; -25.8% in test [2]; 16.4% in test [3]; 11.1% in test [4]; 8.2% in test [5]; -4.6% in test [6].

In the case of `CC(C)CC(NC(c1ccccc1)P(=O)(O)O)C(=O)O` (configuration not stated), the growth inhibition in test [1] is -4.15%; in test [2] it was -13.2%; in test [3], -22.1%; in test [4], -9%; in test [5], -8.3%; in test [6], -27.1%.

As for `CCc1ccc(NC(=O)C(c2ccccc2)c2ccccc2)cc1`, the growth inhibition in test [1] was 8.6%; in test [2], 13.3%; in test [3], 2.35%; in test [4], 11.8%; in test [5] it was 20.6%; in test [6], -9.1%.

For the compound `COC(=O)C1(C2CCc3cc(OC)ccc3C2=O)NC(=S)NC(=O)C1C#N` (configuration not stated), the growth inhibition was -2.8% in test [1]; -4.45% in test [2]; -18.2% in test [3]; -4.05% in test [4]; -21.1% in test [5]; -6.65% in test [6].

Regarding `Cc1ccc(S(=O)(=O)OC2CCCCCCCCCCC2=O)cc1` (configuration not stated), the growth inhibition was -3.55% in test [1]; 6.1% in test [2]; -7.1% in test [3]; -11.9% in test [4]; -0.2% in test [5]; 6.3% in test [6].

In the case of `CCN1c2ccccc2CC(CCN(C(C)C)C(C)C)(C(N)=O)c2ccccc21` (configuration not stated), the growth inhibition in test [1] is 40.9%; in test [2], 4.9%; in test [3] it was 24.8%; in test [4], 21.3%; in test [5], -3.1%; in test [6], -0.9%.

On to `COc1cc(O)c(C(C)=O)c(O)c1O`, for which the growth inhibition is -20.4% in test [1]; -12.8% in test [2]; -3.1% in test [3]; -36.7% in test [4]; 4.8% in test [5]; 6.45% in test [6].
